PubChem BioAssay (NCI)
About 83,000 compounds went through this panel and 20% of them were active in at least one assay; those are over-represented in the sample as a whole.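 For each line, cells grew in 96-well plates with the test compound present at a single concentration for 48 hours.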 A number with no mark means an inactive call. The source made the active and inactive calls. Rule for the calls: active = growth percent below 10; inactive = the rest.

These molecules were tested on HS 578T breast (assay: NCI-60 one-dose screen, 48 h (100 = growth as untreated, 0 = no growth, -100 = all killed)). Conditions: 10 µM.

SMILES	growth
COc1ccc(-c2onc(N)c2-c2cc(OC)c3c(c2)OCO3)cc1	33.8%
C[C@]12CC[C@@H]3c4ccc(O)cc4CC[C@H]3[C@@H]1CC[C@@H]2NS(=O)(=O)c1ccc(C(F)(F)F)cc1	72.7%
O=C(CSc1nnc(-c2ccc(Cl)cc2)o1)Nc1ccc(C(=O)/C=C/c2ccc(Cl)cc2)cc1	95.9%
Cc1cc(CCNC=O)c(C)c2c1sc1ccccc12	54%
COc1cc2cc(Oc3ccc(NC(=O)c4ccc(Cl)c(C(F)(F)F)c4)cc3)c(C)nc2cc1OC	41.6%
CC(C)(C)c1ccc(S(=O)(=O)N[C@H]2CC[C@H]3[C@@H]4CCc5cc(O)ccc5[C@H]4CC[C@]23C)cc1	63.1%
COc1cc2cc(Oc3ccc(NC(=O)c4cccc(C(F)(F)F)c4)cc3)c(C)nc2cc1OC	41.2%
COc1ccc(/C=C2\CCCC3=C2NC(N)=NC3c2ccc(OC)c(OC)c2)cc1OC (stereo not given)	87.9%
Cc1c(Cl)cccc1NC(=O)CN1CCOCC1	92.3%
CC(C)(C)OC(=O)N1CCc2c(sc3ncnc(N/N=C/c4ccc(Br)cc4)c23)C1	73.9%
CCCCc1oc2ccccc2c1C(=O)c1cc(I)c(OCCN(CC)CC)c(I)c1	-19.3% (active)
CCc1c2c(nc3ccc(OC(=O)N4CCC(N5CCCCC5)CC4)cc13)-c1cc3c(c(=O)n1C2)COC(=O)[C@]3(O)CC	102%
NS(=O)(=O)Oc1ccc(-c2ccc3sccc3c2)cc1	44.6%
O=C(Nc1ccc(OS(=O)(=O)c2ccccc2)cc1)C1CCCCC1	103%
S=c1cnc2ccccc2[nH]1	91.5%
COc1cc(-c2nn(-c3cccc(NC(=O)NCCNC(=O)c4cccc(C(F)(F)F)c4)c3)cc2-c2ccncc2)ccc1Cl	24.1%
C[C@@H](O)[C@H]1C(=O)N2C(C(=O)O)=C(SCCN=CN)C[C@H]12	24.3%
CC[C@@H](C(=O)[C@@H](C)[C@@H](O)[C@H](C)[C@@H]1O[C@@H]([C@@H](CC)C(=O)O)CC[C@@H]1C)C1O[C@]2(C=CC(=O)[C@]3(CC[C@@](C)([C@H]4CC[C@](O)(CC)[C@H](C)O4)O3)O2)[C@H](C)C[C@@H]1C (stereo not given in full)	30.6%
CCC(c1ccc(OC)cc1)C(CC)c1ccc(O)c(CN2CCN(C)CC2)c1 (stereo not given)	61.4%
COc1ccc(C(=O)N2C=Cc3ccccc3C2C#N)cc1 (stereo not given)	96.9%

SMILES	growth
Cc1cc(SC#N)cc(C(C)(C)C)c1O	110%
COc1ccc(-c2n[nH]nc2-c2cc(OC)c3c(c2OC)OCO3)cc1	-5.63% (active)
CN1C(C(=O)Nc2ccccn2)=C(O)c2sc(Cl)cc2S1(=O)=O	98.5%
Clc1ccc2c(c1)C(N1CCNCC1)=Nc1ccccc1O2	60.7%
CC(C)(C)c1ccc(S(=O)(=O)N[C@H]2CC[C@H]3[C@@H]4CCc5cc(O)c([N+](=O)[O-])cc5[C@H]4CC[C@]23C)cc1	61.6%
COc1cc(-c2csc(NC(=O)Nc3ccc(Cl)c(C(F)(F)F)c3)n2)cc(OC)c1OC	16.8%
Brc1ccc2c(c1)-c1ccccc1C1=NCCN12	37%
CC(C)N(CCOc1cccc(-c2nc3sccn3c2-c2ccnc(S(C)(=O)=O)n2)c1)C(C)C	95.8%
Cc1ccc(/C=C/C(=O)C(=O)/C=C/c2ccc(C)cc2)cc1	92.6%
O=C(Nc1cc(Cl)cc2c1-c1ccc(Cl)cc1C2O)C(Cl)Cl (stereo not given)	78.8%
COc1cc(Cc2cc(-c3ccccc3)n[nH]c2=O)cc(OC)c1OC	68.2%
Cc1cc(C(C#N)c2ccc(Cl)cc2)c(Cl)cc1NC(=O)c1cc(I)cc(I)c1O (stereo not given)	26%
C/C=C/C1=CN2C(=O)c3cc(OC4OC(C)C(NC)C(C)(O)C4O)c(C)c(O)c3N=C[C@@H]2C1 (stereo not given in full)	-11.6% (active)
CNC(=O)c1c(I)c(NC(C)=O)c(I)c(C(=O)O)c1I	110%
COc1ccc(Nc2cnc3cc(NS(=O)(=O)c4ccc(C)cc4)ccc3n2)cc1	82.7%
COc1cc(-c2nn(-c3ccc(NC(=O)NCCCNC(=O)c4ccccc4)cc3)cc2-c2ccncc2)ccc1Cl	40%
OCC1OC(n2ccc3c(NO)ncnc32)C(O)C1O (stereo not given)	-11% (active)
C[C@]12CC[C@@H]3c4ccc(OS(=O)(=O)O)cc4CC[C@H]3[C@@H]1CC[C@@H]2NS(=O)(=O)c1ccc(-c2ccccc2)cc1	89.3%
CCN1CCN(CCC(=O)Nc2cccc(-n3cc(-c4ccncc4)c(-c4ccc(Cl)c(OC)c4)n3)c2)CC1	13.1%
COc1ccc(-c2nnc(SCC(=O)Nc3ccc(C(=O)/C=C/c4ccccc4)cc3)n2-c2ccccc2)cc1OC	83.1%
